# Reference: ChEMBL document CHEMBL4513141, “CO-ADD screening of NIH (USA) - Clinical Collection” (2021)
# Measured potencies and affinities stand elsewhere.
# Legend:
# [1] = tested on: Klebsiella pneumoniae; settings: Concentration 20 uM; ASSAY_TEST Inhibition of Bacterial Growth; detection method Absorption (OD600); MEDIA CAMHB; plate type 384well; NBS; CORNING #3640; time 18 hr
# [2] = tested on: Candida albicans; settings: 20 µM
# [3] = tested on: Cryptococcus neoformans; settings: Concentration 20 uM; ASSAY_TEST Inhibition of Fungal Growth; detection method Resazurin; Absorption (OD600-OD570); plate type 384well; NBS; CORNING #3640
Compound,Inhibition [1] [%],Inhibition [2] [%],Inhibition [3] [%]
Br.COc1ccc2c3c1O[C@H]1C[C@@H](O)C=C[C@@]31CCN(C)C2 [GALANTAMINE HYDROBROMIDE],16.19,3.12,-5.72
CS(=O)(=O)O.O=C(O[C@@H]1C[C@@H]2C[C@H]3C[C@H](C1)N2CC3=O)c1c[nH]c2ccccc12,8.46,2.39,1.75
COc1ccc(C(CN(C)C)C2(O)CCCCC2)cc1.Cl (configuration not stated) [VENLAFAXINE HYDROCHLORIDE],15.76,3.64,-9.68
Cc1ncc2n1-c1ccc(Cl)cc1C(c1ccccc1F)=NC2.Cl [MIDAZOLAM HYDROCHLORIDE],2.84,3.62,-0.63
C#CCN(C)[C@H](C)Cc1ccccc1.Cl [SELEGILINE HYDROCHLORIDE],8.65,4.68,1.77
COc1cc2c(cc1OC)[C@@]13CCN4CC5=CCO[C@H]6CC(=O)N2[C@H]1[C@H]6[C@H]5C[C@H]43 [BRUCINE],6.18,2.36,-1.81
C[C@]12CCC(=O)C[C@@H]1CC[C@@H]1[C@@H]2CC[C@@]2(C)[C@H]1CC[C@]2(C)O [MESTANOLONE],3.85,11.7,4.57
CN1CCN(C2=Nc3cc(Cl)ccc3Nc3ccccc32)CC1 [CLOZAPINE],8.37,0.59,-5.79
Cl.O=C1CC[C@@]2(O)[C@H]3Cc4ccc(O)c5c4[C@@]2(CCN3CC2CC2)[C@H]1O5 [NALTREXONE HYDROCHLORIDE],13,3.06,0.92
